Measurements taken from the supplement of paper PMC10646978.
± gives the standard deviation.

What was measured:
Details in all cases: modulator concentration 10 µM
[1] = test system: RAW-Dual (murine macrophage reporter line); experiment: NF-kB reporter (SEAP) activity fold change vs agonist alone; higher = enhanced NF-kB activity
Outline: (§1)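 Overnight stimulation with a PRR agonist followed pre-incubation for 1 hour at 37 °C with compound at 10 μM final. This was done in RAW-Dual murine macrophage reporter cells seeded at 50 000 per well in 384-well plates. NF-κB (SEAP, QUANTI-Blue absorbance at 620 nm) and IRF (Lucia luciferase, QUANTI-Luc luminescence) were read from the supernatant. Each reporter's fold change relative to the mean agonist-only control on the same plate was averaged over replicate plates.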

[2] = test system: RAW-Dual (murine macrophage reporter line); experiment: IRF reporter (Lucia luciferase) activity fold change vs agonist alone; higher = enhanced IRF activity
Outline: as §1

[3] = test system: RAW-Dual (murine macrophage reporter line); experiment: viability score (confluency relative to resting cells, overnight) (fraction); higher = more viable, active = viable (0.7 or more)
Outline: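 Compound was added at a final 10 μM to RAW-Dual macrophages in 384-well plates and left overnight. Confluency was imaged with IncuCyte, and two masks were generated in IncuCyte software over all imaged wells. Each viability score is confluency relative to resting cells, and a compound met the cutoff only when both masks were above 70% of resting cells.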

[4] = agonist: CpG ODN 1826 0.5 ug/mL

Row | SMILES | NF-kB reporter [1, 4] | NF-kB reporter ([1]; agonist: LPS 0.1 ug/mL) | NF-kB reporter ([1]; agonist: MPLA […]) | IRF reporter ([2]; agonist: 3'3'-cGAMP 10 ug/mL) | IRF reporter ([2]; agonist: LPS 0.1 ug/mL) | IRF reporter ([2]; agonist: MPLA […]) | viability score [3]
1 | Nc1ncnc2c1ncn2[C@@H]1O[C@H](CO)[C@@H](O)[C@H]1O | 1.03 ± 0.08 | 1.13 ± 0.079 | 1.17 ± 0.11 | 1.22 ± 0.25 | 0.879 ± 0.03 | 0.852 ± 0.11 | 1 (active)
2 | COC(=O)Nc1nc2cc(S(=O)c3ccccc3)ccc2[nH]1 (stereo not given) [Prestw-1459] | 1.03 ± 0.087 | 0.896 ± 0.079 | 0.932 ± 0.051 | 0.896 ± 0.04 | 0.825 ± 0.13 | 0.884 ± 0.23 | 0.999 (active)
3 | Cc1ncsc1C(=O)N1CC(OCC(F)(F)F)C1 | 0.974 ± 0.11 | 0.996 ± 0.08 | 1.01 ± 0.095 | 1.08 ± 0.11 | 1.01 ± 0.09 | 0.999 ± 0.25 | 1 (active)
4 | C#Cc1cccc(Nc2ncnc3cc(OC)c(OCCCCCCC(=O)NO)cc23)c1 | 1.12 ± 0.058 | 1.45 ± 0.11 | 2.44 ± 0.12 | 0.563 ± 0.034 | 0.43 ± 0.029 | 0.581 ± 0.068 | 0.973 (active)
5 | Cc1ncn(CC(=O)N2CC(Oc3cccc(C(F)(F)F)n3)C2)c(=O)c1C | 0.986 ± 0.059 | 1.09 ± 0.086 | 0.9 ± 0.08 | 0.83 ± 0.12 | 1.21 ± 0.086 | 1.25 ± 0.097 | 1 (active)
6 | CC(Oc1ccc(Cl)cc1)C(=O)NCc1cccnc1 (stereo not given) | 1.2 ± 0.11 | 0.981 ± 0.12 | 0.989 ± 0.096 | 1.05 ± 0.026 | 1.31 ± 0.17 | 1.17 ± 0.12 | 1.01 (active)
7 | O=C(Nc1ccc(-c2cn3ccsc3n2)cc1)NC1CCCCC1 | 2.23 ± 0.14 | 1.16 ± 0.12 | 1.59 ± 0.11 | 0.5 ± 0.032 | 0.923 ± 0.086 | 1.22 ± 0.18 | 0.826 (active)
8 | Cc1cn2c(nc1=O)OC1C(O)C(CO)OC12 (stereo not given) | 1.01 ± 0.08 | 1.02 ± 0.075 | 0.953 ± 0.091 | 1.02 ± 0.048 | 1.29 ± 0.2 | 1.44 ± 0.4 | 1.03 (active)
9 | O=C(COCc1ccccc1)NC1CCC(F)(F)CC1 | 0.891 ± 0.068 | 1.03 ± 0.14 | 0.777 ± 0.057 | 0.643 ± 0.036 | 1.1 ± 0.069 | 1.02 ± 0.36 | 1.01 (active)
10 | Cc1c(-c2ccccc2)nc2ccccc2c1C(=O)N1CCCC1 | 1.09 ± 0.095 | 1.13 ± 0.087 | 1.1 ± 0.069 | 1.01 ± 0.035 | 1.62 ± 0.18 | 1.24 ± 0.13 | 1.01 (active)
11 | Cc1ccc(C(CNC(=O)NC2CCCC2)OCCO)cc1 (stereo not given) | 0.622 ± 0.072 | 1.08 ± 0.1 | 0.808 ± 0.047 | 0.944 ± 0.075 | 1.07 ± 0.1 | 1.1 ± 0.27 | 1.01 (active)
12 | NS(=O)(=O)c1ccc(C(=O)O)cc1 | 0.892 ± 0.066 | 0.94 ± 0.096 | 1.06 ± 0.096 | 1.01 ± 0.054 | 1.01 ± 0.18 | 1 ± 0.31 | 0.994 (active)
13 | N#Cc1ccnc(N2C(=O)CC[C@H]2C(=O)N(c2cncc(F)c2)[C@H](C(=O)NC2CC(F)(F)C2)c2ccccc2Cl)c1 | 1.26 ± 0.3 | 1.04 ± 0.07 | 1.26 ± 0.08 | 1.09 ± 0.055 | 1.28 ± 0.2 | 1.17 ± 0.12 | 1 (active)
14 | Nc1nc(=O)[nH]cc1F | 0.84 ± 0.12 | 1.07 ± 0.085 | 1.08 ± 0.11 | 1.02 ± 0.049 | 1.23 ± 0.071 | 1.33 ± 0.11 | 1.01 (active)
15 | CCCCCCCCCCCC(CC1OC(=O)C1CCCCCC)OC(=O)C(CC(C)C)NC=O (stereo not given) | 1.55 ± 0.37 | 1.04 ± 0.092 | 0.364 ± 0.07 | 0.475 ± 0.023 | 1.61 ± 0.19 | 0.197 ± 0.065 | 0.943 (active)
16 | Cc1cc(O)nc(NN)n1 | 1.06 ± 0.087 | 1.01 ± 0.062 | 1.02 ± 0.033 | 0.983 ± 0.054 | 0.971 ± 0.13 | 0.861 ± 0.13 | 0.999 (active)
17 | O=C1OC(c2ccc3ccccc3c2)=NC1=Cc1ccc(Br)c([N+](=O)[O-])c1 | 0.963 ± 0.15 | 0.878 ± 0.08 | 0.896 ± 0.1 | 0.861 ± 0.04 | 1.16 ± 0.11 | 1.19 ± 0.24 | 0.998 (active)
18 | CCN(CC)c1ccc(C=NNC(=O)c2ccc(O)cc2)c(O)c1 | 2.52 ± 0.2 | 1.31 ± 0.089 | 5.86 ± 0.2 | 0.2 ± 0.0075 | 0.845 ± 0.038 | 0.758 ± 0.12 | 0.577 (inactive)

Row | SMILES | NF-kB reporter [1, 4] | NF-kB reporter ([1]; agonist: LPS 0.1 ug/mL) | NF-kB reporter ([1]; agonist: MPLA […]) | IRF reporter ([2]; agonist: 3'3'-cGAMP 10 ug/mL) | IRF reporter ([2]; agonist: LPS 0.1 ug/mL) | IRF reporter ([2]; agonist: MPLA […]) | viability score [3]
19 | COC(=O)c1c(NC(=O)C2CCCCC2)sc2c1CC(C)(C)NC2(C)C | 1.12 ± 0.095 | 1.24 ± 0.1 | 1.47 ± 0.16 | 0.764 ± 0.08 | 1.06 ± 0.1 | 1.82 ± 0.38 | 0.419 (inactive)
20 | O=C(NN=Cc1ccc([N+](=O)[O-])s1)c1ccc(Br)cc1 | 0.968 ± 0.083 | 0.858 ± 0.082 | 0.96 ± 0.09 | 0.395 ± 0.068 | 1.18 ± 0.2 | 1.14 ± 0.28 | 0.996 (active)
21 | Cn1nccc1C(=O)N1CCC(O)(C(F)(F)F)CC1 | 1.22 ± 0.29 | 0.996 ± 0.082 | 1.01 ± 0.078 | 0.92 ± 0.033 | 1.14 ± 0.13 | 1.3 ± 0.19 | 0.997 (active)
22 | CN1CC(O)C2=C/C(=N/NC(N)=O)C(=O)C=C21 (stereo not given) | 0.855 ± 0.048 | 1 ± 0.084 | 0.927 ± 0.065 | 0.99 ± 0.046 | 1.09 ± 0.18 | 1.24 ± 0.44 | 0.665 (inactive)
23 | O=C(NCCN1CCN(c2ccc(Cl)cc2)CC1)c1ccncc1 | 0.974 ± 0.076 | 0.99 ± 0.076 | 1.01 ± 0.027 | 1.01 ± 0.053 | 1.02 ± 0.081 | 0.986 ± 0.097 | 0.998 (active)
24 | CN1CCN(CCC=C2c3ccccc3Sc3ccc(S(=O)(=O)N(C)C)cc32)CC1 | 0.935 ± 0.071 | 1.04 ± 0.12 | 1.01 ± 0.051 | 0.856 ± 0.057 | 0.978 ± 0.078 | 0.872 ± 0.076 | 0.991 (active)
25 | CCOc1nc2cccc(C(=O)O)c2n1Cc1ccc(-c2ccccc2-c2nn[nH]n2)cc1 | 1.09 ± 0.15 | 1.17 ± 0.38 | 0.976 ± 0.054 | 0.907 ± 0.069 | 1.26 ± 0.31 | 0.98 ± 0.13 | 1.01 (active)
26 | CCOC(=O)c1ncn2c1CN(C)C(=O)c1cc(F)ccc1-2 | 1.26 ± 0.22 | 1.03 ± 0.28 | 0.975 ± 0.058 | 0.912 ± 0.029 | 1.2 ± 0.27 | 1.16 ± 0.088 | 0.995 (active)
27 | Cc1ccc2c(c1)C(=O)CC(O)(C(F)F)O2 (stereo not given) | 0.922 ± 0.073 | 1 ± 0.067 | 0.954 ± 0.062 | 0.764 ± 0.12 | 0.984 ± 0.089 | 0.959 ± 0.14 | 1 (active)
28 | COc1ccc(C2NC(=O)C(O)=C2C(C)=O)cc1 (stereo not given) | 0.734 ± 0.057 | 0.884 ± 0.11 | 1.09 ± 0.095 | 0.914 ± 0.047 | 1.29 ± 0.085 | 1.41 ± 0.12 | 1.01 (active)
29 | CCOC(=O)C1CCCN(S(=O)(=O)Cc2ccccc2)C1 (stereo not given) | 0.766 ± 0.067 | 0.879 ± 0.043 | 1.02 ± 0.089 | 0.814 ± 0.04 | 1.42 ± 0.096 | 1.53 ± 0.14 | 1.01 (active)
30 | CCCCc1nc2cc(/C=C/C(=O)NO)ccc2n1CCN(CC)CC | 1.6 ± 0.08 | 1.77 ± 0.14 | 2.71 ± 0.12 | 0.0513 ± 0.0098 | 0.266 ± 0.019 | 0.424 ± 0.05 | 0.0718 (inactive)
31 | CC(C)(C)c1cc(C(=O)Oc2cccc3cccnc23)cc(C(C)(C)C)c1 | 0.895 ± 0.05 | 0.976 ± 0.06 | 0.923 ± 0.064 | 0.938 ± 0.034 | 1.25 ± 0.097 | 1.23 ± 0.12 | 1 (active)
32 | Cc1c(C)c2c(c(C)c1O)CCC(C)(C(=O)O)O2 (stereo not given) [Prestw-530] | 1.14 ± 0.13 | 1.03 ± 0.078 | 0.98 ± 0.03 | 0.986 ± 0.042 | 0.98 ± 0.054 | 1.03 ± 0.1 | 0.998 (active)
33 | COc1ncc(-c2ccc3nccc(-c4ccnnc4)c3c2)cc1NS(=O)(=O)c1ccc(F)cc1F | 1.56 ± 0.067 | 1.79 ± 0.14 | 3.01 ± 0.16 | 0.389 ± 0.051 | 1.2 ± 0.1 | 2.66 ± 0.33 | 0.33 (inactive)
34 | CC1=NN(c2ccc(C)c(C)c2)C(=O)/C1=N\Nc1cccc(-c2cccc(C(=O)O)c2)c1O.NCCO.NCCO | 1.63 ± 0.31 | 1.28 ± 0.23 | 1.49 ± 0.14 | 0.601 ± 0.019 | 1.16 ± 0.098 | 1.2 ± 0.11 | 0.861 (active)
35 | Cn1c(=O)cc(N2CCC[C@@H](N)C2)n(Cc2cc(F)ccc2C#N)c1=O.O=C(O)CCC(=O)O | 0.0816 ± 0.0048 | 0.119 ± 0.014 | 0.376 ± 0.039 | 0.0243 ± 0.0016 | 0.262 ± 0.076 | 0.205 ± 0.069 | 0.128 (inactive)
